Activity calls are given as the source filed them. Calls follow the shape of the dose curve; as a rule, active = well fitted curve in the direction sought with a large enough effect in the repeat runs; inconclusive = weak or mixed curves; inactive = flat fitted curve, though single readings scatter.
Assay: qHTS assay to test for compound auto fluorescence at 460 nm (blue) in HepG2 cell free culture (AID 720685)
Details: Cell-free culture medium, blue autofluorescence 405/460 nm; series mostly up to 91.3 µM
Source text: U.S. Tox21 Program National Center for Advancing Translational Sciences [NCATS] NIH Chemical Genomics Center [NCGC] U.S. Environmental Protection Agency [EPA] National Institutes of Environmental Health Sciences [NIEHS] National Toxicology Program [NTP] U.S. Food and Drug Administration [FDA] Tox21 Assay Overview: Compound auto fluorescence often interferes with screening of the compound library against various biological targets and signaling pathways. Some of these compounds may have fluorophoric properties. Such properties may interfere with the assay outputs resulting in false positives and/or negatives. To decrease such complications and ensure the compound activities are relevant in terms of biological response, the Tox21 10K compound library was screened for auto fluorescence. From the fluorophores used as reporter signals in our screening assays, the auto fluorescence equivalencies of compounds against three fluorophores have been evaluated: Triamterene, Fluorescein and Rose Bengal sodium for blue, green and red fluorescence, respectively. The fluorescence intensities were measured using Excitation/Emission wavelengths at 405/460nm, 485/535nm and 540/590nm for blue, green and red labels, respectively. This assay includes the blue fluorescence data.
Tox21 Assay Protocol Summary: 5 uL of culture medium (MEM containing 10% FBS) per well was dispensed into black wall/clear bottom 1536-well plates using a Multidrop Combi Dispenser (ThermoFisher Scientific, Waltham, MA). After 23 nL compound or DMSO vehicle was transferred into assay plate by a pintool work station (Kalypsys, San Diego, CA), fluorescence intensities in the assay plates were measured by an Envision (PerkinElmer, Shelton, CT) plate reader using three labels for measuring blue, green and red fluorescence at […] 460, 535 and 590nm respectively.

Row | SMILES | outcome
1 | CC(=O)[C@H]1CC[C@H]2[C@@H]3CC[C@H]4C[C@](C)(O)CC[C@]4(C)[C@H]3CC[C@]12C | inactive
2 | CCOP(=S)(OCC)Oc1nc(Cl)c(Cl)cc1Cl | inactive
3 | CC1CC(CC2CCC(N)C(C)C2)CCC1N (stereo not given) | inactive
4 | Brc1ccc(Oc2ccccc2)cc1 | inactive
5 | CCOS(C)(=O)=O | inactive
6 | C=CCCl | inactive
7 | O=S(=O)(Cl)c1ccccc1 | inactive
8 | CN1[C@@H]2CC[C@H]1CC(OC(=O)c1cc(Cl)cc(Cl)c1)C2 (stereo not given in full) | inactive
9 | CC(C)(CCl)C(=O)Cl | inactive
10 | CCBr | inactive
11 | CC(Cl)Cl | inactive
12 | Cl/C=C\Cl | inactive
13 | O=C(NC(=O)c1c(F)cccc1F)Nc1ccc(OC(F)(F)C(F)OC(F)(F)F)c(Cl)c1 (stereo not given) | inactive
14 | Nc1nc(N)nc(N)n1 | inactive
15 | COc1cc(Cl)c(OC)cc1Cl | inactive
16 | C#CCOC(C(=O)OCCN(C)C)(c1ccccc1)c1ccccc1 | inactive
17 | O=C1c2ccccc2C(=O)C1C(=O)C(c1ccccc1)c1ccccc1 | inactive
18 | C=CC(C)=O | inactive
19 | Cl/C=C\C[N+]12CN3CN(CN(C3)C1)C2 | inactive
20 | CCCCCC[N+](=O)[O-] | inactive

Row | SMILES | outcome
21 | CCCCCCC#N | inactive
22 | C=CC(=O)OCCCCO | inactive
23 | [O-][Cl+]O | inactive
24 | C=C(C#N)CCC#N | inactive
25 | CCOP(=S)(Oc1ccc([N+](=O)[O-])cc1)c1ccccc1 (stereo not given) | inactive
26 | C=CC(=O)NCNC(=O)C=C | inactive
27 | CC(Cl)C(C)Cl (stereo not given) | inactive
28 | C/C(=C\c1ccccc1)[N+](=O)[O-] | inactive
29 | CCCC(=O)Cl | inactive
30 | c1ccoc1 | inactive
31 | IC(I)=C(I)I | inactive
32 | c1ccc(CN2CCNCC2)cc1 | inactive
33 | OC(c1ccc(Cl)cc1)(c1ccc(Cl)cc1)c1cccnc1 | inactive
34 | O=C(NC(=O)c1c(F)cccc1F)Nc1cc(Cl)c(Oc2ncc(C(F)(F)F)cc2Cl)c(Cl)c1 | inactive
35 | II | inactive
36 | COc1c(C(C)(C)C)cc([N+](=O)[O-])c(C)c1[N+](=O)[O-] | inactive
37 | CC1(C)[C@H](C=C(Cl)Cl)[C@@H]1C(=O)O[C@@H](C#N)c1cccc(Oc2ccccc2)c1 | inactive
38 | CC(C)(C)c1cc([N+](=O)[O-])cc([N+](=O)[O-])c1O | inactive
39 | O=C(O)CC(Cl)C(=O)O (stereo not given) | inactive
40 | CCOc1ccc(C(C)(C)COCc2cccc(Oc3ccccc3)c2)cc1 | inactive

— PubChem BioAssay (Tox21)
